{"source": "PubChem BioAssay (NCATS)", "key": {"[1]": {"assay": "qHTS of pediatric cancer cell lines to identify multiple opportunities for drug repurposing: Primary screen for control Hh wild type fibroblast cells (AID 1347106);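 also: a drop in luminescence marks cytotoxicity and a rise apparent proliferation; nearly all actives have a fitted effect of over 55% in size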", "settings": "Hh wild-type fibroblast viability, CellTiter-Glo luminescence, 48 h; series mostly up to 46 µM", "summary_of_the_method": "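Viability after 48 h compound treatment at 37C, 500-1,000 cells/well, read as ATP luminescence with CellTiter-Glo. Primary screens used 11-point (MIPE, 0.78 nM-46 µM) or 8-point (NPC, 0.59 nM-46 µM) final concentrations; follow-up screens used 11-point dilutions.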"}, "[2]": {"assay": "qHTS of pediatric cancer cell lines to identify multiple opportunities for drug repurposing: Primary screen for Rh30 cells (AID 1347107); also: nearly all actives have a fitted effect of over 75% in size", "settings": "Rh30 rhabdomyosarcoma viability, CellTiter-Glo luminescence, 48 h; series mostly up to 46 µM", "summary_of_the_method": "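Cells (500-1,000/well) in growth media were settled 5 h at 37 degrees C, then given compounds for 48 h. Viability was read as CellTiter-Glo luminescence. Primary runs used MIPE at 11 points (0.78 nM-46 µM) and NPC at 8 points (0.59 nM-46 µM); follow-ups used 11 points.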"}, "[3]": {"assay": "qHTS of pediatric cancer cell lines to identify multiple opportunities for drug repurposing: Primary screen for Rh41 cells (AID 1347108); also: nearly all actives have a fitted effect of over 70% in size; also: potency is read from the fitted curve at half-maximal effect", "settings": "Rh41 rhabdomyosarcoma viability, CellTiter-Glo luminescence, 48 h; series mostly up to 46 µM", "summary_of_the_method": "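Viability was measured as metabolically active cells after 48 hours of treatment, read by CellTiter-Glo luminescence. Compounds were tested at multiple final concentrations, giving concentration-response curves.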"}}, "note": "Results filed as inconclusive are left out. Where a call stands in place of a potency, no number is given. The source made the active and inactive calls. Calls follow the shape of the dose curve; as a rule, active = well fitted curve in the direction sought with a large enough effect; inconclusive = small, poorly fitted or top-dose-only effect, or another doubt; inactive = no such curve, though single readings can be large; an effect the other way counts as inactive or inconclusive."}
{"smiles": "COc1ccccc1[C@H](c1cccc2ccccc12)[C@@](C)(C#N)C(=O)N1CCC(c2cccc(C(F)(F)F)c2)CC1", "values": [{"measurement": "Potency", "setting": "[1]", "result": "inactive"}, {"measurement": "Potency", "setting": "[2]", "result": "inactive"}, {"measurement": "Potency", "setting": "[3]", "result": "5.9 µM (active)"}]}
{"smiles": "Cc1cc(Nc2nc(N[C@@H](C)c3ncc(F)cn3)ncc2Cl)n[nH]1", "values": [{"measurement": "Potency", "setting": "[1]", "result": "inactive"}, {"measurement": "Potency", "setting": "[2]", "result": "inactive"}, {"measurement": "Potency", "setting": "[3]", "result": "9.35 µM (active)"}]}
{"smiles": "COc1ccccc1-c1cccc(-c2c(O)c3cc(C#N)c(Cl)cc3[nH]c2=O)c1", "values": [{"measurement": "Potency", "setting": "[1]", "result": "inactive"}, {"measurement": "Potency", "setting": "[2]", "result": "inactive"}, {"measurement": "Potency", "setting": "[3]", "result": "inactive"}]}
{"smiles": "CCOC(=O)C1=C[C@]2(CC)CCCN3CCc4c(n1c1ccccc41)[C@@H]32", "values": [{"measurement": "Potency", "setting": "[1]", "result": "inactive"}, {"measurement": "Potency", "setting": "[2]", "result": "inactive"}, {"measurement": "Potency", "setting": "[3]", "result": "inactive"}]}
{"smiles": "NC(=O)c1cnccn1", "values": [{"measurement": "Potency", "setting": "[1]", "result": "inactive"}, {"measurement": "Potency", "setting": "[2]", "result": "inactive"}, {"measurement": "Potency", "setting": "[3]", "result": "inactive"}]}
{"smiles": "NC(=O)c1ccc(-c2nc(-c3ccc4c(c3)OCO4)c(-c3ccccn3)[nH]2)cc1", "values": [{"measurement": "Potency", "setting": "[1]", "result": "inactive"}, {"measurement": "Potency", "setting": "[2]", "result": "inactive"}, {"measurement": "Potency", "setting": "[3]", "result": "inactive"}]}
{"smiles": "CN(C)c1ccc(Nc2nc(N)n(C(=O)c3c(F)cccc3F)n2)cc1", "values": [{"measurement": "Potency", "setting": "[1]", "result": "inactive"}, {"measurement": "Potency", "setting": "[2]", "result": "inactive"}, {"measurement": "Potency", "setting": "[3]", "result": "inactive"}]}
{"smiles": "CCCc1nc2c(C)cc(-c3nc4ccccc4n3C)cc2n1Cc1ccc(-c2ccccc2C(=O)O)cc1", "values": [{"measurement": "Potency", "setting": "[1]", "result": "inactive"}, {"measurement": "Potency", "setting": "[2]", "result": "inactive"}, {"measurement": "Potency", "setting": "[3]", "result": "inactive"}]}
{"smiles": "C[C@H](NC(=O)Cc1cc(F)cc(F)c1)C(=O)N[C@@H]1C(=O)N(C)c2ccccc2-c2ccccc21", "values": [{"measurement": "Potency", "setting": "[1]", "result": "inactive"}, {"measurement": "Potency", "setting": "[2]", "result": "inactive"}, {"measurement": "Potency", "setting": "[3]", "result": "14.8 µM (active)"}]}
{"smiles": "Cc1ccccc1C(OCCN(C)C)c1ccccc1", "note": "(stereo not drawn)", "values": [{"measurement": "Potency", "setting": "[1]", "result": "inactive"}, {"measurement": "Potency", "setting": "[2]", "result": "inactive"}, {"measurement": "Potency", "setting": "[3]", "result": "inactive"}]}
{"smiles": "O=c1ncn2nc(Sc3ccc(F)cc3F)ccc2c1-c1c(Cl)cccc1Cl", "values": [{"measurement": "Potency", "setting": "[1]", "result": "inactive"}, {"measurement": "Potency", "setting": "[2]", "result": "inactive"}]}
{"smiles": "CC(C[N+](C)(C)C)OC(N)=O", "note": "(stereo not drawn)", "values": [{"measurement": "Potency", "setting": "[1]", "result": "inactive"}, {"measurement": "Potency", "setting": "[2]", "result": "inactive"}, {"measurement": "Potency", "setting": "[3]", "result": "inactive"}]}
{"smiles": "O=C1CCc2cc(OCCCCc3nnnn3C3CCCCC3)ccc2N1", "values": [{"measurement": "Potency", "setting": "[1]", "result": "inactive"}, {"measurement": "Potency", "setting": "[2]", "result": "inactive"}, {"measurement": "Potency", "setting": "[3]", "result": "inactive"}]}
